Screening results deposited in PubChem by National Center for Advancing Translational Sciences (NCATS).
HEK293 tox: qHTS of GLP-1 Receptor Inverse Agonists: Cytotox Screen; Potency, µM (doses to about 38.3 µM), for the others: top-dose activity change, negative = inhibition, most hits filed as inhibitors; AID 624418, 2012; hit rate 0.13% among 410,000; HEK293 cAMP-luciferase reporter cells, luminescence, 24 h;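 note: loss of luciferase light is scored as toxicity; % is set by controls: 0 for no effect and ±100 for the full control effect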
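Seeding density was 200 cells/uL; after overnight-length (12 h) culture, 23 nL compounds went on for 24 h at 37 °C. Readout used a luciferase detection reagent, luminescence taken after 12 min at room temperature.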
USP1-UAF1 inh: Inhibitors of USP1/UAF1: Primary Screen; recombinant USP1/UAF1, Ub-Rhodamine cleavage fluorescence; Potency, µM (highest dose often 57.1 µM), for inactives: at the top dose activity change, negative = inhibition, hits mostly inhibitors; hit rate 0.23% among 390,000; AID 743255, 2014; note: % is set by controls: 0 for no effect and ±100 for the full control effect; nearly all actives have a fitted effect of over 60% in size
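In this screen, compounds sit with the deubiquitinase complex (1nM) for 15 min at room temperature before Ub-Rho is added at 150nM final. Fluorescence rise is then followed for 6 reads every 60 seconds.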
EPAC1 agonist: qHTS for Agonist of cAMP-regulated guanine nucleotide exchange factor 3 (EPAC1): primary screen; EPAC1 agonist qHTS, biochemical assay; response scale: 100% = response to 6.5 mM cAMP; Potency, µM (series often up to 154 µM), inactives show at the highest dose activation, hits mostly activators; hit rate 0.073% among 360,000; AID 720707, 2013; note: nearly all actives have a fitted effect of over 60% in size
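Nucleotide exchange assay: 100 nM EPAC1 with 250 nM Rap1B loaded with BODIPY-GDP and 50 uM GDP, room temperature. Fluorescence (480/540 nm) read every 5 min for 30 min; signal change normalized to 6.5 mM cAMP as full agonist.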
EPAC1 antag: qHTS for Antagonist of cAMP-regulated guanine nucleotide exchange factor 3 (EPAC1): primary screen | AID 720709, 2013 | hit rate 0.14% among 360,000 | EPAC1 GEF assay, Rap1b-BODIPY-GDP exchange fluorescence | Rap guanine nucleotide exchange factor 3 (Homo sapiens), O95398 | Potency, µM (doses to about 115 µM), inactives show top-dose activity change, negative = inhibition, hits mostly inhibitors;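 note: plate controls were vehicle for no effect and positive control for full effect; nearly all actives have a fitted effect of over 50% in size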
EPAC2 ag: qHTS for Agonist of cAMP-regulated guanine nucleotide exchange factor 4 (EPAC2): primary screen; hit rate 0.079% among 360,000; Potency, µM (titrated, usually from 154 µM), inactives show at the top dose activation, most hits filed as activators; EPAC2 activation, biochemical qHTS; response scale: 100% = 6.5 mM cAMP response; Rap guanine nucleotide exchange factor 4 (Homo sapiens), Q8WZA2; AID 720711, 2013; note: nearly all actives have a fitted effect of over 50% in size
Target sequence (Q8WZA2 whole entry, looked up): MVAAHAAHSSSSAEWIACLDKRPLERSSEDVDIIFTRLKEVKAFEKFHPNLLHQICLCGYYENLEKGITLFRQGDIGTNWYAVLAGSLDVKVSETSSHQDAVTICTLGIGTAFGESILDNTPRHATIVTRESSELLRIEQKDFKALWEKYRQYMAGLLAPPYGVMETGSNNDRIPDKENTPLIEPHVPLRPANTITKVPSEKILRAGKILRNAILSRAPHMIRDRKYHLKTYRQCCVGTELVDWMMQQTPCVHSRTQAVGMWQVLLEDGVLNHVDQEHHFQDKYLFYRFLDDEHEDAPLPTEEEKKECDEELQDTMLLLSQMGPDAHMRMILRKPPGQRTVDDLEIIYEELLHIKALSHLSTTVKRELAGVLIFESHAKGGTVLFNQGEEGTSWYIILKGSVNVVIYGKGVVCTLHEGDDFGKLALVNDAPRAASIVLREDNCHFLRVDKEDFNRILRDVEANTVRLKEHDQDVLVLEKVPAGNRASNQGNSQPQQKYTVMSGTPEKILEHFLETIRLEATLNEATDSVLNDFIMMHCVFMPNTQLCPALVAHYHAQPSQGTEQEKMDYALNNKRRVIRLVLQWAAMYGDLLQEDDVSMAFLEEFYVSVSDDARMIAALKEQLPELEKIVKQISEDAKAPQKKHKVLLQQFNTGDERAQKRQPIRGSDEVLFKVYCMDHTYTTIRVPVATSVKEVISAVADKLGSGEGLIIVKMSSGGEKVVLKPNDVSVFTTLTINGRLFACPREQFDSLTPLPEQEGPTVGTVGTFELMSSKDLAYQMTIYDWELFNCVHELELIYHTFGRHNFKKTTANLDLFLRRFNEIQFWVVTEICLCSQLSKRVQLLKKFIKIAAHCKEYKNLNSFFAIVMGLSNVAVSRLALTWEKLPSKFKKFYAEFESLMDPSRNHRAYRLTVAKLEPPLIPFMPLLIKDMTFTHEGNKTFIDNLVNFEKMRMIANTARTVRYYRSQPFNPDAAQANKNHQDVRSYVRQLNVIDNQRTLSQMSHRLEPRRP
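EPAC2 (100 nM) mixed with Rap1B loaded with BODIPY-GDP (250 nM) plus 50 uM unlabeled GDP; compounds pinned in, 5 min RT, then read every 5 min for 30 min (ex 480, em 540 nm). Normalized to cAMP control.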
EPAC2 antag: qHTS for Antagonist of cAMP-regulated guanine nucleotide exchange factor 2 (EPAC2): primary screen; Rap guanine nucleotide exchange factor 4 (Homo sapiens), Q8WZA2; EPAC2 GEF exchange of Rap1B-BODIPY-GDP, fluorescence; Potency, µM (titrated, usually from 114 µM), for inactives: top-dose activity, negative = inhibition, actives largely listed as inhibitors; hit rate 0.18% among 360,000; note: % is set by controls: 0 for no effect and ±100 for the full control effect; nearly all actives have a fitted effect of over 45% in size
Starred values were filed as active, the others as inactive; i = inactive; ? = inconclusive; · = no result given; [ ] = dose if it differs, or a comment. Only some compounds are listed: those with a hit (about 0.55% of all), similar ones and a draw of the others. Calls come from the whole dose curve; as a rule, active = well fitted curve in the direction sought with a large enough effect; inconclusive = small, poorly fitted or top-dose-only effect, or another doubt; inactive = no such curve, though single readings can be large; an effect the other way counts as inactive or inconclusive. Potency is the fitted concentration of half-maximal effect.

SMILES | HEK293 tox | USP1-UAF1 inh | EPAC1 agonist | EPAC1 antag | EPAC2 ag | EPAC2 antag
COC(=O)C[C@]1(C(=O)OC)CN(C#N)N(c2ccc(Cl)cc2)C12c1ccccc1-c1ccccc12 | 1.12µM* | -5.4% | 11.7% | -19.1% | 10.0% | -5.9%
Cc1cc(C)cc(-n2c(O)c(C=Nc3ccc(N4CCOCC4)cc3)c(=O)[nH]c2=S)c1 | 3.7% | -20.5% | 11.4% | -23.8% | -3.9% | 21.5%
CCC(C)NC(=O)c1c(N)n(CCCOC)c2nc3ccccc3nc12 (stereo not given) | i | 31.6µM* | 3.4% | -4.3% | 11.4% | -6.9%[57.1 µM]
COc1cc(/C=C/c2nc3ccccc3c(=O)n2-c2cccc(O)c2)ccc1O | 8.0% | -10.6% | 5.2% | 50.1µM* | -0.5% | -2.3%
COc1ccc(OC)c(N=Cc2c(O)n(Cc3ccccc3)c(=S)[nH]c2=O)c1 | 0.0% | 28.2µM* | 7.7% | 5.6% | ? | 4.0%
O=C(CCOc1cccc(Br)c1)Nc1ccc(F)c(S(=O)(=O)N2CCOCC2)c1 | ? | -13.2% | 27.9% | -6.9% | 15.9% | -3.9%
COc1ccc(Cn2c(O)c(C=Nc3c(C)n(C)n(-c4ccccc4)c3=O)c(=O)[nH]c2=O)cc1 | 3.5% | -23.4% | -3.9% | 8.7% | -0.2% | 1.8%
Cn1cc(SCC(=O)Nc2nc3ccccc3s2)c2ccccc21 | ? | -0.4% | 19.3% | 9.5% | 15.8% | -4.4%
COc1cc(/C=C/c2nc3ccccc3c(=O)n2-c2ccccc2O)ccc1O | 27.2% | ? | 8.8% | ? | 1.8% | -25.6%
Nc1ccc2nonc2c1[N+](=O)[O-] | -31.6% | 31.6µM* | ? | 1.4% | ? | -1.5%
CCN1/C(=C/C(C)=C/c2sc3ccccc3[n+]2CC)Sc2ccccc21 | 12.6µM* | ? | -7.0% | ? | -1.3% | ?
COc1ccc(CC(N)c2csc(Nc3nncc4ccccc34)n2)cc1 (stereo not given) | ? | · | -0.2% | -12.3% | 1.8% | 1.2%
N=C1/C(=C\c2ccc(OC(=O)c3ccccc3Cl)cc2)C(=O)N=C2SC(N3CCOCC3)=NN12 | 0.5% | ? | -5.0% | ? | 4.1% | -10.5%
CCN1CCN(C2=C(NS(=O)(=O)c3ccccc3)C(=O)c3ccccc3C2=O)CC1 | ? | ? | 10.9% | -1.9% | 12.4% | -3.9%
CN1C(=O)C(=Cc2ccc(N3CCCCCC3)o2)C(=O)N(C)C1=S | -18.6% | 25.1µM* | 11.5% | -5.2% | ? | -0.6%
O=[N+]([O-])c1ccc(NCc2ccccc2)c2nonc12 | -3.8% | 22.4µM* | 56.2µM* | 34.4% | 56.2µM* | 36.4%
CCOC(=O)c1c(-n2c(C)cc(C=C3C(=O)NC(=O)NC3=O)c2C)sc2c1CCCC2 | 6.5% | -8.5% | 1.4% | -2.0% | -6.9% | 3.7%
O=C1C=C(N2CCOCC2)c2ccccc2C1=O | 11.2µM* | 3.16µM* | 3.0% | 10µM* | 22.2% | ?
Cn1cccc1/C=C1/C(=O)NC(=S)N(Cc2ccc(F)cc2)C1=O | -21.3% | -28.9% | -11.7% | 15.8µM* | 3.1% | -0.3%
C=C(CN(C)C)C(=O)c1ccc(C)cc1C | 10µM* | -23.6% | 13.2% | 5.1% | 0.2% | -5.3%
Cn1cccc1/C=C1/C(=O)NC(=O)N(Cc2ccc(F)cc2)C1=O | -25.2% | -12.8% | 1.7% | ? | 8.0% | 2.5%
O=c1[nH]c(=S)[nH]c(O)c1N=Nc1ccc2c(c1)OCO2 | 10µM* | -20.1% | -0.6% | 0.8% | -19.1% | 4.1%
Cc1cccc(N2C(=O)NC(=O)/C(=C\c3cc(C)n(-c4sc5c(c4C#N)CCCC5)c3C)C2=O)c1C | -6.3% | ? | 11.7% | 35.5µM* | -2.7% | -22.3%
CC1CCN(S(=O)(=O)c2ccc3nc(Nc4cccc(F)c4)ccc3c2)CC1 | ? | -8.9% | · | · | · | ·
O=c1c(C=NCc2cccs2)c(O)n(C2CCCCC2)c(=O)n1C1CCCCC1 | 13.3% | -6.2% | 11.5% | 9.0% | 13.7% | -0.5%
SMILES | HEK293 tox | USP1-UAF1 inh | EPAC1 agonist | EPAC1 antag | EPAC2 ag | EPAC2 antag
O=[N+]([O-])c1ccc(N2CCCCCC2)c2nonc12 | ? | 28.2µM* | 100µM* | 67.1% | 100µM* | 42.3%
COc1ccc(N=Cc2c(O)n(Cc3ccccc3)c(=S)[nH]c2=O)c(OC)c1 | 1.2% | 11.6% | 10.5% | -9.5% | 100µM* | 0.6%
COC(=O)[C@@H]1[C@@H](C(=O)OC)C2(c3ccccc3-c3ccccc32)N(c2ccc(Cl)cc2)N1C#N | -11.2% | -13.5% | -1.6% | -12.4% | 7.4% | -4.5%
O=[N+]([O-])c1c(Nc2ccc(O)cc2)cc(Cl)c2nonc12 | ? | ? | -3.3% | -12.7% | -7.3% | 5.5%
O=c1c2cc([N+](=O)[O-])cc([N+](=O)[O-])c2[nH]n1-c1ccccc1 | ? | -21.0% | -11.7% | ? | -16.5% | 44.7µM*
COc1ccccc1CN1CCC(n2nccc2NC(=O)CCOc2ccccc2)CC1 | ? | -16.1% | 6.3% | 2.7% | -1.7% | 3.4%
O=c1[nH]c(=S)n(-c2ccc(Br)cc2)c(O)c1C=Nc1ccc(N2CCOCC2)cc1 | 8.1% | 31.6µM* | -17.5% | -0.2% | -4.4% | 24.9%
CCOc1ccc(N=Cc2c(O)n(CCc3ccc(OC)c(OC)c3)c(=O)[nH]c2=O)cc1 | 23.1% | -18.3% | -1.0% | 2.4% | -6.7% | 20.7%
O=C1C=C(N2CC2)c2ccccc2C1=O | -16.4% | 7.08µM* | 13.6% | ? | 15.0% | ?
O=C(NC(c1ccc(F)cc1)c1ccc2ccccc2n1)C1CCN(CCOc2ccc(Cl)cc2)CC1 (stereo not given) | ? | · | 1.0% | -9.5% | 13.7% | -6.0%
O=C(NC1CCCc2ccccc21)c1ccccc1OC(F)F (stereo not given) | ? | -3.0% | -8.1% | -11.0% | 3.4% | ?
CC(=O)c1ccc(N2CCN(S(=O)(=O)c3cc(-c4onc(C)c4C)ccc3C)CC2)cc1 | -0.2% | ? | · | · | · | ·
COc1cccc(C(=O)c2cn(CC(=O)Nc3cc(Cl)c(OC)cc3OC)c3nc(C)ccc3c2=O)c1 | 2.2% | ? | · | · | · | ·
N=C(N)c1c(O)n(C2CCCCC2)c(=O)n(C2CCCCC2)c1=O | 11.2µM* | -15.6% | 21.2% | -26.4% | 16.8% | -14.1%
CCN(CC)c1ccc(/C=C/C(=O)c2ccc(Br)cc2)cc1 | 293.4% | 28.2µM* | 100µM* | 313.1% | 100µM* | 364.0%
